The list is not random: actives were taken first. Their share in the collection is about 2.2%.
DENV2 CPE: inhibitors of DENV2 cytopathic effect, primary screen, cell-based, plate reader, single concentration. AID 651640, 2012. DENV2-infected cells, cytopathic effect rescue. CPE inhibition, % at 9.99 µM. hit rate 1.7% among 350,000; in the data active = CPE inhibition above about 20%, passing the limit was not always enough; inconclusive = no clear call, values can overlap the other calls; tested in BHK-21 cells
Statin myotox sup: suppressors of statin myotoxicity in C2C12 myotubes, primary screen, cell-based, single point, plate reader | C2C12 myotubes + simvastatin, ATP luminescence, 48 h; scaled: DMSO 0, geranylgeraniol control 100 | rescue of ATP level, % at 7.49 µM | hit rate 0.78% among 330,000 | AID 602340, 2012;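 active = mean ATP rescue above about 67%, or every replicate alone reaching that limit, limit read from the data, passing the limit was not always enough; inconclusive = no clear call, values can overlap the other calls; inactive = mean under the limit and some replicate under it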;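 note: myotubes were challenged with 10 µM simvastatin during compound exposure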
miR-122 sensor: miR-122 Renilla sensor signal increase in Huh7, primary screen, miR-122 inhibitor project, cell-based, single point, plate reader. Huh7 miR-122 Renilla luciferase sensor, 48 h; neutral wells = 0, positive control = 100. activation (reporter increase), % at 12.5 µM. hit rate 0.3% among 340,000. AID 602342, 2012;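 active = mean replicate activation score at least 90 and every replicate individually at or above 90; inconclusive = only one of the two criteria met; inactive = neither criterion met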;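 note: higher luciferase means less miR-122 activity so hits act as miR-122 inhibitors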
PGC1a acetyl inh: inhibitors of PGC1a acetylation signal, primary screen, cell-based, U2OS, AlphaScreen, inhibitor mode. AlphaScreen anti-acetyl-lysine; with virally co-expressed GCN5 acetyltransferase. inhibition, % at 15.6 µM. hit rate 0.17% among 350,000;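 active = every replicate shows inhibition of at least 40%; inconclusive = mean inhibition at least 40% but some replicate below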
PvdQ acylase: P. aeruginosa PvdQ acylase inhibitors, primary screen, biochemical, fluorescence, plate reader and imaging, single point | PvdQ acylase [Pseudomonas aeruginosa LESB58] | inhibition, % at 10 µM | hit rate 0.063% among 340,000 | purified PvdQ acylase | AID 488965, 2010; in the data active = inhibition above about 30%, passing the limit was not always enough; inconclusive = no clear call, values can overlap the other calls
A number is an active result; . = inactive; ? = inconclusive; / = no result shown; ! = not active in a repeat.

SMILES	DENV2 CPE	Statin myotox sup	miR-122 sensor	PGC1a acetyl inh	PvdQ acylase
Cc1noc(C)c1NC(=O)Nc1cccc2c1O[C@H](CN(C)S(=O)(=O)c1ccc(F)cc1)[C@@H](C)CN([C@H](C)CO)C2=O	.	81.2!	.	.	.
CCCN(C)C[C@H]1OCCCC[C@H](C)Oc2ccc(NC(=O)Nc3ccc(C(F)(F)F)cc3)cc2C(=O)N([C@@H](C)CO)C[C@H]1C	.	/	.	.	/
Clc1ccc(-c2cnc3n2CCC3)cc1	/	.	.	.	.
FC(F)(F)c1cccc(NC(=S)NCCc2ccccn2)c1	/	.	249	/	.
CC(=O)N1CCc2cc(S(=O)(=O)Nc3ccc(C)cc3)ccc21	.	.	.	.	.
COc1ccc2c3c([nH]c2c1)[C@H](CO)N(Cc1ccccc1F)CC31CN(C(=O)C2CCCC2)C1	24	/	/	/	/
CC(C)NC(=O)N1[C@H](CO)[C@@H](c2ccccc2)C12CN(Cc1ccc(Cl)cc1)C2	.	/	/	.	/
COc1ccccc1NS(=O)(=O)c1cc(NC(=O)c2sccc2C)ccc1N1CCCC1	/	.	173	.	.
CC(C)NC(=O)N(C)C[C@H]1Oc2cc(C#C[C@H](C)O)ccc2S(=O)(=O)N([C@H](C)CO)C[C@@H]1C	.	.	.	.	/
C[C@@H]1CN([C@H](C)CO)C(=O)Cc2cc(NC(=O)CCCCCC(=O)Nc3ccccc3N)ccc2O[C@@H]1CN(C)Cc1ccncc1	.	.	.	.	/
CCC(=O)Nc1ccc2c(c1)OC[C@@H](C)N(Cc1ccc(-c3ccccn3)cc1)C[C@@H](C)[C@H](OC)CN(C)C2=O	.	.	/	.	/
COc1ccc(-c2nn(Cc3ccccc3)cc2C(=O)N2CCN(c3ncccn3)CC2)cc1	.	.	.	.	.
N=c1n(-c2ccccc2)c(O)cc(=O)n1-c1ccccc1	/	122.8	.	.	.
Cc1noc(C)c1NC(=O)Nc1ccc2c(c1)C(=O)N([C@H](C)CO)C[C@H](C)[C@@H](CN(C)S(=O)(=O)c1ccc(F)cc1)O2	.	.	/	.	.
Cc1ccc(-c2nn(Cc3ccccc3)cc2C(=O)N2CCN(c3ccccn3)CC2)cc1	/	.	107	.	.
CC(C)CC(COCc1ccc(Cl)cc1)N1CCN(C(=O)c2ccc(Cl)cc2Cl)CCC1=O (stereo not given)	100	.	.	.	.
C[C@@H]1CCCCO[C@@H](CN(C)CC2CCCCC2)[C@@H](C)CN([C@H](C)CO)C(=O)c2cc(NS(=O)(=O)c3ccc(Cl)cc3)ccc2O1	63!	.	.	.	/
C[C@H]1CN([C@@H](C)CO)C(=O)Cc2cc(N(C)C)ccc2O[C@@H]1CN(C)CC1CC1	?	.	.	.	/
CO[C@@H]1CN(C)C(=O)c2ccc(NS(=O)(=O)c3cccc(F)c3)cc2OC[C@H](C)N(Cc2cc(F)ccc2F)C[C@@H]1C	28	.	/	.	/
CO[C@H]1CN(C)C(=O)c2ccc(NS(C)(=O)=O)cc2OC[C@H](C)N(Cc2nccs2)C[C@@H]1C	.	.	/	.	/
C[C@@H]1CN([C@H](C)CO)C(=O)Cc2cc(NC(=O)C3CC3)ccc2O[C@@H]1CN(C)S(=O)(=O)c1ccccc1	.	.	.	.	/
CO[C@@H]1CC[C@@H]2CCOc3c(C#N)cccc3C(=O)N(C)C[C@@H](C)C(=O)N(C)C[C@H]1O2	.	.	/	.	/
C[C@@H]1CCCCO[C@@H](CN(C)CC2CC2)[C@H](C)CN([C@@H](C)CO)C(=O)c2cc(NS(=O)(=O)c3ccc(F)cc3)ccc2O1	.	/	.	.	/
Cc1c(C(Nc2ccccn2)c2ccccc2)c(=O)n(-c2ccccc2)n1C (stereo not given)	/	81	.	.	.
O=C(OCc1nnc(-c2ccccc2)o1)C1=COCCO1	/	/	.	61	.
SMILES	DENV2 CPE	Statin myotox sup	miR-122 sensor	PGC1a acetyl inh	PvdQ acylase
CCCNC(=O)N[C@H]1C=C[C@H](CC(=O)NC2CCC2)O[C@H]1CO	26	.	/	.	/
CC(=O)NC[C@@H]1[C@@H](c2ccc(-c3ccccc3F)cc2)[C@@H](CO)N1C(C)=O	20	.	.	.	/
COc1ccc(CN(C)C[C@@H]2OCCCC[C@H](C)Oc3ccc(NC(=O)CCC(F)(F)F)cc3C(=O)N([C@H](C)CO)C[C@H]2C)cc1	62	/	.	.	/
CN(C)S(=O)(=O)c1cc(NC(=O)CN2CCCc3ccccc32)ccc1Cl	.	.	.	.	.
O=C(O)CC(NC(=O)COc1ccccc1)c1cccc([N+](=O)[O-])c1 (stereo not given)	.	/	.	.	.
O=C(CN1CCN(Cc2ccccc2)CC1)N1CCCc2ccccc21	.	.	.	.	.
O=C(N[C@@H]1C=C[C@@H](CC(=O)N2CCc3ccccc3C2)O[C@H]1CO)C1CCC1	.	.	/	.	/
CN(C)C(=O)C[C@@H]1C=C[C@H](NC(=O)NC2CCCCC2)[C@@H](CO)O1	.	.	.	.	/
Cc1ccc(N(C)C(=O)N2CCN(S(=O)(=O)c3ccc4ccccc4c3)CC2)cc1	/	/	.	.	.
COc1ccc(S(=O)(=O)Nc2ccc3c(c2)C(=O)N([C@H](C)CO)C[C@H](C)[C@H](CN(C)Cc2ccc4c(c2)OCO4)O3)cc1	.	.	.	.	/
CC(C)NC(=O)N(C)C[C@H]1Oc2ccc(NS(C)(=O)=O)cc2C(=O)N([C@H](C)CO)C[C@@H]1C	.	.	.	.	/
CC(=O)OCC(O)C1(O)CCC2C3CCC4=CC(=O)CCC4(C)C3C(O)CC21C (stereo not given)	22	.	.	.	/
Cc1cccc(S(=O)(=O)N2C[C@H]3[C@@H](c4ccccc42)[C@H](CO)N3C(=O)CC2CC2)c1	?	.	.	.	/
O=C1CCCc2ccccc2N1Cc1ccc(Cl)cc1Cl	/	/	.	56	.
CC(Oc1ccccc1)C(=O)N1CCCc2ccccc21 (stereo not given)	/	.	.	.	.
CC[C@]12c3[nH]c4cc(CCC(=O)N(C)C)ccc4c3CCN1C(=O)[C@@H](CC(=O)NCCc1ccccn1)C[C@@H]2C(=O)N1CCN(C(=O)c2ccco2)CC1	34.8	.	.	.	.
CCC(=O)N1CC2(C1)[C@H](c1ccccc1)[C@@H](CO)N2C(=O)c1ccncc1	23.0	/	/	.	/
CCOc1ccc(NS(=O)(=O)c2ccc(NC(=S)NC(=O)CC(C)C)cc2)cc1	/	/	166	.	.
O=C(CN1C(=O)C2C3C=CC(C3)C2C1=O)OCC(=O)c1ccc([N+](=O)[O-])cc1 (stereo not given)	.	.	.	/	.
COc1ccc(S(=O)(=O)N2CCCN(S(=O)(=O)c3ccc(OC)c(C)c3)CC2)cc1C	.	.	.	.	.
